Laboratory results reported in PubChem BioAssay (EPA / NIEHS).
Results filed as inconclusive are left out. Calls of active or inactive are those of the source. Rule for the calls, unless noted: active = hit-call score of the fitted dose curve at least 0.9, where 1 is the maximum; inactive = score below 0.9.

Columns and labels:
[1] = biological target: Glucocorticoid receptor (Homo sapiens) (UniProt P04150); assay: ATG_GR_TRANS: Attagene TRANS-FACTORIAL HepG2 Assay for human Glucocorticoid Receptor (GR) (AID 2282978; active = hit-call score of the fitted dose curve at least 0.9, where 1 is the maximum;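 note: activators score as hits since higher reporter transcript over DMSO is fitted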); conditions: HepG2 Attagene TRANS GR reporter, mRNA transcription
Chain of Glucocorticoid receptor (Homo sapiens) (P04150 whole entry, looked up): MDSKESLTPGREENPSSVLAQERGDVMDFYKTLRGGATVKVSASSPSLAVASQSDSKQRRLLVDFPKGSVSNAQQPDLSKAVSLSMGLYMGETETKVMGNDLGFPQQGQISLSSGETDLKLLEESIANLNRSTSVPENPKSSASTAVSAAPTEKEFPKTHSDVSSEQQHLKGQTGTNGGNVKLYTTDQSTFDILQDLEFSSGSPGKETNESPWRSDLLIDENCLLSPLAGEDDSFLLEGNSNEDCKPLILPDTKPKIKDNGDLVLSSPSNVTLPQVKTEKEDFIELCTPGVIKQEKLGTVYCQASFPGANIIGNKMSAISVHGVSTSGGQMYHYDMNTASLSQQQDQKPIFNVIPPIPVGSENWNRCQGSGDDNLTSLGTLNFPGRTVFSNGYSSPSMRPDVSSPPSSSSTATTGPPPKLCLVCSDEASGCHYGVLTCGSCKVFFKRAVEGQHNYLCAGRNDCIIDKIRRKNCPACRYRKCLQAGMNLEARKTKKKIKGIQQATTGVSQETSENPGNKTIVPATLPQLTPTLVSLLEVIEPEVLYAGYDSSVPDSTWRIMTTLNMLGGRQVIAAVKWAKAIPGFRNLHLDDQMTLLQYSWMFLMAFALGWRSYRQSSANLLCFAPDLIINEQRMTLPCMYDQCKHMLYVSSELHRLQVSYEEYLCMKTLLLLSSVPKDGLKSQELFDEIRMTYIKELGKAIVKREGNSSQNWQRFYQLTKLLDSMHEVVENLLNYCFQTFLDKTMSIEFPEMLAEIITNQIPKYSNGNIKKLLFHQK
Method in brief: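 After 24 h incubation with test chemical, transfected HepG2 cells were lysed for RNA; reporter cDNA was amplified, FAM-labelled, HpaI-digested and sized on a capillary analyser. Signal gain relative to DMSO was scored.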

[2] = biological target: Bile acid receptor (Homo sapiens) (UniProt Q96RI1); assay: ATG_FXR_TRANS: Attagene TRANS-FACTORIAL HepG2 Assay for Farnesoid X Receptor (FXR) (AID 2282979; active = hit-call score of the fitted dose curve at least 0.9, where 1 is the maximum;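 note: hits raise reporter mRNA above DMSO so AC50 marks FXR activation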); conditions: HepG2 Attagene TRANS FXR-GAL4 reporter transcription
Chain of Bile acid receptor (Homo sapiens) (Q96RI1 whole entry, looked up, the tested form may be a part): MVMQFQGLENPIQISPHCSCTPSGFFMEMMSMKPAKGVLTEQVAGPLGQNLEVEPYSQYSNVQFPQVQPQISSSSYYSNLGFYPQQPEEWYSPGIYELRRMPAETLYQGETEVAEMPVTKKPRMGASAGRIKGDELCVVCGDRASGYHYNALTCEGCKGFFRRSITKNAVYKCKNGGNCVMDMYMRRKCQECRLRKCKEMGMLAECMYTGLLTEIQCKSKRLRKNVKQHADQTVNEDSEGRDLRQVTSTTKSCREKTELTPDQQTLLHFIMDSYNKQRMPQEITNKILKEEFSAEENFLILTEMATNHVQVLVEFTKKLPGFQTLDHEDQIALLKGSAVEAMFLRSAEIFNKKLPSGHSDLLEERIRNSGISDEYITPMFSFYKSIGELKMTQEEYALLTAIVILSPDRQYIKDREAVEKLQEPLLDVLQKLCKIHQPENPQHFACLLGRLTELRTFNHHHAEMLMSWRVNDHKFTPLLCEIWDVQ
Method in brief: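 Read-out: fluorescent reporter transcripts quantified by capillary electrophoresis after RT-PCR of total RNA. Source cells were HepG2 transiently carrying chimeric NR-GAL4 plus GAL4-UAS reporter units, dosed 24 h. Activity fitted upward relative to DMSO baseline.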

[3] = ATG_M_06_TRANS: Attagene TRANS-FACTORIAL HepG2 Assay for M06 Transcription Factor (Internal Marker) (AID 2282983; active = hit-call score of the fitted dose curve at least 0.9, where 1 is the maximum); conditions: HepG2 Attagene TRANS M06 internal marker reporter
Method in brief: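 After a 24 h chemical treatment of transfected HepG2, RNA underwent DNase I treatment, reverse transcription and reporter-specific PCR; labelled, HpaI-digested products were sized by capillary electrophoresis. Signal increase relative to DMSO defined activity.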

[4] = ATG_M_32_TRANS: Attagene TRANS-FACTORIAL HepG2 Assay for M32 Transcription Factor (Internal Marker) (AID 2282984; active = hit-call score of the fitted dose curve at least 0.9, where 1 is the maximum;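 note: transcript level of a background control reporter unit measured by RT-PCR and capillary electrophoresis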); conditions: HepG2 Attagene TRANS M32 internal marker reporter
Method in brief: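 Measures reporter mRNA induction in human HepG2 liver cells after 24 h chemical treatment. Transcripts from transiently transfected GAL4-UAS reporter units are amplified, fluorescently labelled and sized by capillary electrophoresis; gain of signal relative to DMSO.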

[5] = biological target: Nuclear receptor subfamily 4 group A member 2 (Homo sapiens) (UniProt P43354); assay: ATG_NURR1_TRANS: Attagene TRANS-FACTORIAL HepG2 Assay for human Nuclear Receptor Related Protein 1 (NURR1) (AID 2282985; active = hit-call score of the fitted dose curve at least 0.9, where 1 is the maximum); conditions: HepG2 Attagene TRANS reporter, mRNA readout
Chain of Nuclear receptor subfamily 4 group A member 2 (Homo sapiens) (P43354 whole entry, looked up, the tested form may be a part): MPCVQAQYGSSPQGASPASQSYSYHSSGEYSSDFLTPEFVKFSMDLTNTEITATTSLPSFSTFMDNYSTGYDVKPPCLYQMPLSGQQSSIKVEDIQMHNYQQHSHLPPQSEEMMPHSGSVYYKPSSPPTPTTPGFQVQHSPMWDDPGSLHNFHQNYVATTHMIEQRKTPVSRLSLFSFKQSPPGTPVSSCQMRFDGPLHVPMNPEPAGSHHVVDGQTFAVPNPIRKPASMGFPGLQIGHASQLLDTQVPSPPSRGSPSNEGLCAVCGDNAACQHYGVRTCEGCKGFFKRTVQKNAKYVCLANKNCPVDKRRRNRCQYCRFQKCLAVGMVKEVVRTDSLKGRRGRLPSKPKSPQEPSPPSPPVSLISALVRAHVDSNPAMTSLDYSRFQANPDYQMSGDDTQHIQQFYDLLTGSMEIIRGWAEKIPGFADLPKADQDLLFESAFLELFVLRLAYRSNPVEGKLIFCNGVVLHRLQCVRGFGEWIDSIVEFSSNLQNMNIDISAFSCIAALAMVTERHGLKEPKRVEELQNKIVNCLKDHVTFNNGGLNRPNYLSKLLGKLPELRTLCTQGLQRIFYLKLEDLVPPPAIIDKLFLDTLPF
Method in brief: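 Transient transfection of HepG2, human liver cells, with multiple GAL4-UAS reporter transcription units. Cells dosed 24 h, RNA isolated, reverse-transcribed, PCR-amplified, FAM-labelled, HpaI-digested, sized by capillary electrophoresis. DMSO served as negative control.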

[6] = biological target: Transcriptional activator Myb (Homo sapiens) (UniProt P10242); assay: ATG_Myb_CIS: Attagene CIS-FACTORIAL HepG2 Assay for human Myeloblastosis (Myb) Proto-Oncogene Transcription Factor (AID 2282986); conditions: HepG2 Attagene CIS-FACTORIAL Myb reporter transcription; actives raise or lower the signal
Chain of Transcriptional activator Myb (Homo sapiens) (P10242 whole entry, looked up): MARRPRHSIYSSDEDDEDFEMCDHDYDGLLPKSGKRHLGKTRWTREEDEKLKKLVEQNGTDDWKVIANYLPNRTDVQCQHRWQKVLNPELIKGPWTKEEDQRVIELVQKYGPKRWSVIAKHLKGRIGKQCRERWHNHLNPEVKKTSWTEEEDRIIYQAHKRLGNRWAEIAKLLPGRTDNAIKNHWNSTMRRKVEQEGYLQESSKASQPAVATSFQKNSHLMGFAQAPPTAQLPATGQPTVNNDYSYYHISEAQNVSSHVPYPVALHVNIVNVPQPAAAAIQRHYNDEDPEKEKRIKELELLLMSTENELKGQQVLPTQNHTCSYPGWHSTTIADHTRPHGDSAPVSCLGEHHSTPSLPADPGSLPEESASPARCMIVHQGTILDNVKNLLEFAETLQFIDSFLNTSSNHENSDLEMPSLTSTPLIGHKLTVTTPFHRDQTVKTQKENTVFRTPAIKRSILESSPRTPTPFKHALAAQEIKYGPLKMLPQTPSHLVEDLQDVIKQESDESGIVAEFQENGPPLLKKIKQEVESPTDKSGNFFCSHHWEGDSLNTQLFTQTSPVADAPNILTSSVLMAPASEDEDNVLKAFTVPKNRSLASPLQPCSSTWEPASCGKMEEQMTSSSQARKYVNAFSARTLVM
Method in brief: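 After 24 h of compound dosing, total RNA from transfected HepG2 cells is reverse-transcribed and the reporter sequences amplified, labeled and separated by capillary electrophoresis. Values come from bidirectional fitting against DMSO.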

[7] = ATG_NFI_CIS: Attagene CIS-FACTORIAL HepG2 Assay for human Nuclear Factor I (NFI) (AID 2282989); conditions: HepG2 cis-regulatory reporter, NFI response element transcription; actives raise or lower the signal
Method in brief: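 Cells: human liver HepG2, transiently transfected with promoter-regulated reporter transcription units. Exposure 24 h. Detection: fluorescent RT-PCR products separated by capillary electrophoresis, normalised to DMSO negative control.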

[8] = biological target: Myc proto-oncogene protein (Homo sapiens) (UniProt P01106); assay: ATG_Myc_CIS: Attagene CIS-FACTORIAL HepG2 Assay for human Myelocytomatosis (Myc) Proto-Oncogene Transcription Factor (AID 2282990); conditions: HepG2, Attagene cis-reporter transcription factor activity; actives raise or lower the signal
Chain of Myc proto-oncogene protein (Homo sapiens) (P01106 whole entry, looked up): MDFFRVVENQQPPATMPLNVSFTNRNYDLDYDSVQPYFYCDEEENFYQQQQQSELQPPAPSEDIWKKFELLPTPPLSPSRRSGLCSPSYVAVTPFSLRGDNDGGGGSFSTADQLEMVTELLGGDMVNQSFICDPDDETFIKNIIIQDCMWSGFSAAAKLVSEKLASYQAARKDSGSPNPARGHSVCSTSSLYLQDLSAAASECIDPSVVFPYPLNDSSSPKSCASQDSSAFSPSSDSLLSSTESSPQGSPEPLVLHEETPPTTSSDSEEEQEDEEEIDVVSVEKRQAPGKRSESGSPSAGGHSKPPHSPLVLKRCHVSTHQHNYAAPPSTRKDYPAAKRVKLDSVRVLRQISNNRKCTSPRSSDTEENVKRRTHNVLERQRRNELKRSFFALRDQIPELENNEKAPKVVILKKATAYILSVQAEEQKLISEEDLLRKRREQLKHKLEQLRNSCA
Method in brief: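 HepG2, transient MRTU transfection (cis promoters, endogenous TFs); 24 h dosing; TriZol RNA → oligo(dT) RT → PCR → 6-FAM primer extension → HpaI cut → CE. Bidirectional fit vs DMSO.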

[9] = ATG_NRF2_ARE_CIS: Attagene CIS-FACTORIAL HepG2 Assay for human Nuclear Factor Erythroid 2 Related Factor 2 (NFR2) response to Antioxidant Response Elements (ARE) (AID 2282992); conditions: HepG2 Attagene ARE/NRF2 reporter, transcription factor activity; actives raise or lower the signal
Method in brief: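 Cis-factorial assay: transfected HepG2 reporter library, 24 h dosing, mRNA readout via RT-PCR/CE; DMSO-referenced bidirectional analysis.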

[10] = ATG_Oct_MLP_CIS: Attagene CIS-FACTORIAL HepG2 Assay for human Octamer-Binding Transcription Factor (Oct) (AID 2282993); conditions: HepG2 Attagene cis-factorial Oct reporter, mRNA; actives raise or lower the signal
Method in brief: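 HepG2, transient MRTU transfection, cis promoter elements; 24 h dosing; RT-PCR/CE fluorescence read-out of reporter mRNA; fit both directions vs DMSO.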

[11] = biological target: Cellular tumor antigen p53 (Homo sapiens) (UniProt P04637); assay: ATG_p53_CIS: Attagene CIS-FACTORIAL HepG2 Assay for human p53 Transcription Factor (AID 2282994); conditions: HepG2 p53 cis-element reporter, Attagene mRNA; actives raise or lower the signal
Chain of Cellular tumor antigen p53 (Homo sapiens) (P04637 whole entry, looked up): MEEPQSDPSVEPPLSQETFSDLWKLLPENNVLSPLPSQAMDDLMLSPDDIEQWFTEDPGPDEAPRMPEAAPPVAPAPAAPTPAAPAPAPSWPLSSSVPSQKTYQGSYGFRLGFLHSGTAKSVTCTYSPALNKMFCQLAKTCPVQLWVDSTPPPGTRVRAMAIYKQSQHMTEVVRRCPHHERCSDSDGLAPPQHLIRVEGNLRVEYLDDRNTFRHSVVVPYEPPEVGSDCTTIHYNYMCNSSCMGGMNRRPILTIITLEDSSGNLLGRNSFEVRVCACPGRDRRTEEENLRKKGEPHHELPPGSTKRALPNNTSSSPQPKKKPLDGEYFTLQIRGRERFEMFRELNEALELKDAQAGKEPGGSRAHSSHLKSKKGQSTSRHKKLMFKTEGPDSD
Method in brief: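 Using HepG2 hepatoma cells carrying cis-acting multiplexed reporters, mRNA induction is detected after a 24 h exposure. Gain- and loss-of-signal responses are fitted relative to DMSO-treated cells.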

[12] = biological target: Oxysterols receptor LXR-alpha (Homo sapiens) (UniProt Q13133); assay: ATG_LXRa_TRANS: Attagene TRANS-FACTORIAL HepG2 Assay for human Liver X Receptor alpha (LXRa) (AID 2282980; active = hit-call score of the fitted dose curve at least 0.9, where 1 is the maximum); conditions: HepG2 Attagene TRANS reporter, LXRa transactivation
Method in brief: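 Read-out: reporter transcript levels by RT-PCR plus capillary electrophoresis, fluorescence intensity. Transiently transfected HepG2, exogenous NR-GAL4 chimera, GAL4-UAS reporters; 24 h compound exposure. Activity = increase over DMSO negative control.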

[13] = biological target: Oxysterols receptor LXR-beta (Homo sapiens) (UniProt P55055); assay: ATG_LXRb_TRANS: Attagene TRANS-FACTORIAL HepG2 Assay for human Liver X Receptor beta (LXRb) (AID 2282981; active = hit-call score of the fitted dose curve at least 0.9, where 1 is the maximum); conditions: HepG2 Attagene TRANS GAL4-LXRb reporter, mRNA
Chain of Oxysterols receptor LXR-beta (Homo sapiens) (P55055 whole entry, looked up, the tested form may be a part): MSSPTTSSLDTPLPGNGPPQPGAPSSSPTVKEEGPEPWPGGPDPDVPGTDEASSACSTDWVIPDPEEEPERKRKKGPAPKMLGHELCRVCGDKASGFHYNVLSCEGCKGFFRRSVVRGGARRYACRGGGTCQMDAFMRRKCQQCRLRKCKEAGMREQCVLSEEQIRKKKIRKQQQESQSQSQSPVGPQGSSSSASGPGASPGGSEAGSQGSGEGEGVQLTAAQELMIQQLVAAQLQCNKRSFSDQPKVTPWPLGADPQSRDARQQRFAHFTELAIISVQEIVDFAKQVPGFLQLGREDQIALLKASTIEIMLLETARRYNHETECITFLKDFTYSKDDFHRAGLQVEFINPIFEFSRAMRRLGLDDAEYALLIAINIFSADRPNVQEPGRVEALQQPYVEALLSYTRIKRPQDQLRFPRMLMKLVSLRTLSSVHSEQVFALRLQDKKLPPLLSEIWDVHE
Method in brief: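 Transient transfection HepG2 (multiplexed RTUs, GAL4-UAS); NR-Gal4 chimera; 24 h exposure; RNA → RT-PCR → 6-FAM primer extension → HpaI → CE; increase vs DMSO.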

[14] = biological target: Hepatocyte nuclear factor 4-alpha (Homo sapiens) (UniProt P41235); assay: ATG_HNF4a_TRANS: Attagene TRANS-FACTORIAL HepG2 Assay for human Hepatocyte Nuclear Factor 4 alpha (HNF4a) (AID 2282982; active = hit-call score of the fitted dose curve at least 0.9, where 1 is the maximum); conditions: HepG2 HNF4a transactivation reporter, mRNA readout
Chain of Hepatocyte nuclear factor 4-alpha (Homo sapiens) (P41235 whole entry, looked up, the tested form may be a part): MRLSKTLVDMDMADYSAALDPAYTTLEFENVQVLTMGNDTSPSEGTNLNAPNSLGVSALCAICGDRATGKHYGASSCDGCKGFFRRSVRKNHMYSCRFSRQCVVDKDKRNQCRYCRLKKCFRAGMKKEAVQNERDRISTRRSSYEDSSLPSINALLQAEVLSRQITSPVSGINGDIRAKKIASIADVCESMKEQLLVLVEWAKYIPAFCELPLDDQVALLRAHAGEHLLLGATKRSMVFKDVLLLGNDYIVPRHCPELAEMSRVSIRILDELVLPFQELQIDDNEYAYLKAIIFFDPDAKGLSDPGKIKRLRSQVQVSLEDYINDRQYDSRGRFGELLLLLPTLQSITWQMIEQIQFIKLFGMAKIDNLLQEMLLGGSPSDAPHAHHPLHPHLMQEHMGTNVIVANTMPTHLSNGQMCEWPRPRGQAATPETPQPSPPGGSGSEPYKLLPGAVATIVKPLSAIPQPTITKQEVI
Method in brief: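 Readout is fluorescent reporter-transcript fragments resolved by capillary electrophoresis after RT-PCR from HepG2 cells dosed for 24 h. Cells carried transfected GAL4-UAS reporter constructs measuring exogenous NR-GAL4 chimera activity; DMSO served as baseline.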

[15] = biological target: Nuclear respiratory factor 1 (Homo sapiens) (UniProt Q16656); assay: ATG_NRF1_CIS: Attagene CIS-FACTORIAL HepG2 Assay for human Nuclear Respiratory Factor 1 (NRF1) Orphan Gene (AID 2282987); conditions: HepG2 NRF1 cis-element reporter, Attagene multiplex; actives raise or lower the signal
Chain of Nuclear respiratory factor 1 (Homo sapiens) (Q16656 whole entry, looked up): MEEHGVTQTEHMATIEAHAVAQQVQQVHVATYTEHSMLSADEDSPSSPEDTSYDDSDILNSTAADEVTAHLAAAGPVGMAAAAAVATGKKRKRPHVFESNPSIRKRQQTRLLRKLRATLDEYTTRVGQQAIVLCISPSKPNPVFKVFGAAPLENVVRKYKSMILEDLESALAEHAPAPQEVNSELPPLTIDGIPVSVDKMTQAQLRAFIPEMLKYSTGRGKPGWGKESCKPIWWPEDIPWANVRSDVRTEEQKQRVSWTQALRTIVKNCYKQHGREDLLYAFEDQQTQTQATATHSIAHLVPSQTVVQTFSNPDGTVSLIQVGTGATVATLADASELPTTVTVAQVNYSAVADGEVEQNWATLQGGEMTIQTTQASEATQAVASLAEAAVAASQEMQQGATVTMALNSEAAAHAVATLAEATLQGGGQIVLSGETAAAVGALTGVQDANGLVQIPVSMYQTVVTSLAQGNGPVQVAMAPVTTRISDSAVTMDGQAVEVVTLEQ
Method in brief: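 Measured: fluorescent reporter-specific RT-PCR products from transfected HepG2 cells, separated by capillary electrophoresis. Exposure lasted 24 h. Analysis used bidirectional curve fitting with DMSO as negative control.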

[16] = ATG_NF_kB_CIS: Attagene CIS-FACTORIAL HepG2 Assay for human Nuclear Factor Kappa B (NF-kB) (AID 2282991); conditions: HepG2 Attagene cis-factorial NF-kB reporter mRNA; actives raise or lower the signal
Method in brief: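 Fluorescence of labelled RT-PCR products separated by capillary electrophoresis gives reporter mRNA levels from transfected HepG2 cells exposed 24 h; values are fitted in both directions relative to DMSO.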

[17] = BSK_3C_TissueFactor: BioMAP Diversity Plus: 3C Assay for Tissue Factor Biomarker Activity (AID 2282997); conditions: BioMAP 3C HUVEC, tissue factor biomarker readout; actives raise or lower the signal
Method in brief: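 Human vascular primary cells (umbilical vein endothelium) received test chemical; Tissue Factor was determined by ELISA at 24 h, and both gain and loss of signal versus DMSO were fitted.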

[18] = BSK_3C_uPAR: BioMAP Diversity Plus: 3C Assay for Urokinase-type plasminogen activator receptor (uPAR) Biomarker Activity (AID 2282998); conditions: BioMAP 3C HUVEC, uPAR biomarker ELISA; actives raise or lower the signal
Method in brief: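 A multiplexed primary-cell system built on human umbilical vein endothelium was used, with chemical present for 24 h before reading. Cell-surface uPAR was detected by ELISA; signal change in either direction counted against DMSO.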

[19] = BSK_3C_VCAM1: BioMAP Diversity Plus: 3C Assay for Vascular cell adhesion molecule 1 (VCAM1) Biomarker Activity (AID 2282999); conditions: BioMAP 3C HUVEC, VCAM1 ELISA, cytokine-stimulated; actives raise or lower the signal
Method in brief: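 Endothelial cells from human umbilical vein are treated with test chemical. At 24 h, VCAM-1 is measured by ELISA, and responses in either direction are fitted relative to DMSO.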

[20] = biological target: Estrogen-related receptor gamma (Homo sapiens) (UniProt P62508); assay: ATG_ERRg_TRANS: Attagene TRANS-FACTORIAL HepG2 Assay for human Estrogen-Related Receptor gamma (ERRg) (AID 2282977; active = hit-call score of the fitted dose curve at least 0.9, where 1 is the maximum;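 note: hits increase reporter signal over DMSO so potencies reflect activators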); conditions: HepG2 Attagene TRANS reporter, ERRg transactivation
Method in brief: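 Transfect HepG2 with multiple GAL4-UAS reporter transcription units; dose chemicals 24 h; isolate RNA, reverse-transcribe with oligo(dT), PCR-amplify, label with 6-FAM, digest with HpaI; size fragments by capillary electrophoresis. DMSO serves as negative control.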

Measured: AC50

C=C/C(C)=C/C/C=C(\C)CCC=C(C)C
inactive: [1] | [2] | [3] | [4] | [5] | [6] | [7] | [8] | [10] | [11]
active: [9] 67.1 µM

CC(C)CCOC(=O)CC(C)C
not listed: [3] | [6] | [16] | [17] | [18] | [19] | [20]
inactive: all other assays above

CCO[Si](CCC#N)(OCC)OCC
not listed: [11] | [15] | [17] | [18] | [19] | [20]
inactive: all other assays above

CC=CC(=O)C1=C(C)C=CCC1(C)C
not listed: [3] | [4] | [12] | [20]
inactive: all other assays above

CC(C)C(=O)OCC=Cc1ccccc1
active: [9] 59.3 µM
not listed: [3] | [12] | [13] | [15] | [17] | [18] | [19] | [20]
inactive: all other assays above

NS(=O)(=O)c1cc(C(=O)O)c(NCc2ccco2)cc1Cl
inactive: [20] | [3] | [4] | [6] | [8]

CC(=O)c1ccc(O)cc1
not listed: [5] | [13] | [17] | [18] | [19] | [20]
inactive: all other assays above

C=CC(C)(CCC=C(C)C)OC(=O)CC (configuration not stated)
active: [9] 68.1 µM
not listed: [3] | [7] | [15] | [16] | [17] | [18] | [19] | [20]
inactive: all other assays above

Cc1cc(O)c(C)c(C)c1O
inactive: [20] | [3] | [4] | [5] | [15] | [8] | [10] | [11]
active: [16] 50.7 µM | [9] 18.8 µM

CC/C=C\C#N
not listed: [2] | [6] | [7] | [15] | [17] | [18] | [19] | [20]
inactive: all other assays above

CCC=C(C)C=O
not listed: [7] | [10] | [12] | [17] | [18] | [19] | [20]
inactive: all other assays above
